# Six1-Eya2 blk = blocks human Six1 binding to Eya2; AlphaScreen GST-Six1/His-Eya2 binding, biochemical; stronger effect = lower value; activity change, % (test concentration not listed); actives 0.56% (n = 360,000); Q15475+O00167; in the data active = activity change below about -65%; inconclusive = mostly about -30% to -63%
#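 AlphaScreen luminescence read after one hour at 37 °C in darkness. Pin-transferred compounds met GST-Six1 and His-Eya2 protein (5X stock 250 nM/500 nM) plus glutathione donor and Ni-chelate acceptor beads (5X, 50 ug/mL).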
# HP1b binding inh = inhibitors of HP1-beta chromodomain binding to methylated histone tails; actives 0.56% (n = 390,000); P83916; Potency, µM (titrated, usually from 114 µM), hits mostly inhibitors; AlphaScreen HP1-beta / biotin-H3K9me3 peptide binding; AID 540317; also: nearly all actives have a fitted effect of over 70% in size
# Target sequence (P83916 whole entry, looked up): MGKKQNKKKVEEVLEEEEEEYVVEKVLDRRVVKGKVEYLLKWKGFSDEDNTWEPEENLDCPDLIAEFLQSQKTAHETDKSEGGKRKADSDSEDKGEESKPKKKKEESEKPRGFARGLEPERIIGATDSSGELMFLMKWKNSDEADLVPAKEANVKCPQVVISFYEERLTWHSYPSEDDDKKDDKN
#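 AlphaScreen: HP1-beta (50 nM) preformed 30 min with biotin-H3(1-18)K9me3 peptide (50 nM) in PBS pH 7.4, 0.01% Tween-20. Compound added for 30 min at RT, then streptavidin donor/nickel chelate acceptor beads (10 ug/mL) for 30 min.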
# BAZ2B inh = BAZ2B (human) inhibition; AlphaScreen BAZ2B-H3K14Ac peptide displacement; Potency, µM (series often up to 114 µM), actives largely listed as inhibitors; actives 4.4% (n = 360,000); AID 504333; also: nearly all actives have a fitted effect of over 60% in size
#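 Protein-peptide AlphaScreen: BAZ2B 50 nM, b-H3K14Ac 50 nM, 1x PBS pH 7.4 + 0.01% Tween-20. Preincubation 30 min RT; cpd 30 min RT (top 110 uM); beads 20 min RT, light-protected.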
# JMJD2A Tudor = blocks the human JMJD2A Tudor domain | O75164 | AlphaScreen JMJD2A-Tudor / H3K4me3 peptide binding | Potency, µM (titrated, usually from 114 µM), actives largely listed as inhibitors | actives 4.4% (n = 390,000) | AID 504339; also: nearly all actives have a fitted effect of over 50% in size
# G9a block = G9a (human) methyltransferase inhibition; actives 8.8% (n = 350,000); G9a H3K9 monomethylation, AlphaScreen, 2 h; Q96KQ7; Potency, µM (series often up to 102 µM), actives largely listed as inhibitors; also: nearly all actives have a fitted effect of over 75% in size
# Target sequence (Q96KQ7 913-1193 limits assumed): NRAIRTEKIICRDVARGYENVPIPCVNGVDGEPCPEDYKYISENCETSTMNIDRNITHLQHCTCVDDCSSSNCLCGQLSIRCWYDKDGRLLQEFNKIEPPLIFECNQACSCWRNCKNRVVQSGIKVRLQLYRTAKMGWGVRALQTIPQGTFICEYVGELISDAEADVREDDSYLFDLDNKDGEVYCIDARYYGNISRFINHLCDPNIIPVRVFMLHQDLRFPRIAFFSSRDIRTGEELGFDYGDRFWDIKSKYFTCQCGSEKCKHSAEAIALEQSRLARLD
#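 Using a bead-based AlphaScreen, monomethylated H3K9 product from 2 h room-temperature reactions (G9a 20 nM, peptide 500 nM, SAM 20 uM) was detected with 0.5 ug/mL rabbit anti-H3K9me1 antibody.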
# CtBP-E1A blk = blocks the CtBP interaction with E1A | AlphaScreen GST-E1A/His-CtBP binding, 1536-well; stronger effect = lower value | activity change, % (no concentration beside the values) | actives 0.49% (n = 340,000) | AID 651724; in the data active = activity change below about -65%; inconclusive = mostly about -30% to -63%
#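 Steps: dispense buffer (Tris pH 8.0, NaCl 300 mM, TCEP 1 mM, BSA, Tween 20); add 5X protein mix (GST-E1A, His-CtBP, 125 nM each); pin 23 nL compound; 2 h at 37 °C, dark; add 5X beads (50 ug/mL); 1 h; read.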
# Numbers stand for hits; 0 = inactive; ? = inconclusive; - = no result given; [ ] = another dose, or the depositor's remark. Most compounds without a hit are left out; they make up all but 10% or so of the library. Unless noted, calls follow the shape of the dose curve; as a rule, active = well fitted inhibition curve with a large enough effect; inconclusive = small, poorly fitted or top-dose-only effect; inactive = no such curve, though single readings can be large or run the other way.
SMILES,Six1-Eya2 blk,HP1b binding inh,BAZ2B inh,JMJD2A Tudor,G9a block,CtBP-E1A blk
CCCCNC(=O)C1(C)CCN1C(=O)c1ccc2c(c1)CCO2 (stereo not drawn),0,-,-,-,-,0
CS(=O)(=O)c1ccc(N)c(SSc2cc(S(C)(=O)=O)ccc2N)c1,0,?,35.5µM,1.41µM,?,0
Cc1cccc(Oc2ncnc3oc(-c4ccccc4)cc23)c1C,0,0,0,0,0,0
O=C1Nc2ccccc2-n2nnnc2C1N1CCN(CCN2CCOCC2)CC1 (stereo not drawn),0,-,-,-,-,0
COc1cccc(CNc2ccccc2O)c1OCc1ccccc1F,?,44.7µM,31.6µM,44.7µM,35.5µM,?
COc1cc(C(=O)N2C(=O)CCC2=O)cc(OC)c1OC,0,0,?,0,35.5µM,0
C/C=C/c1ccc(OCC(O)CN2CCCCC2CC)c(OC)c1 (stereo not drawn),0,?,56µM,3.5µM,22µM,0
CCOc1cc2[nH]c(=S)n(CCCN3CCOCC3)c(=O)c2cc1OCC,0,0,0,56µM,0[12.7 µM],0
CC1CCN(C(=O)CN2c3ccc(C(C)C)cc3-c3ccccc3S2(=O)=O)CC1,-,0,0,0,0,-
Cc1ccc(NC(=O)Cn2c(=O)c3ccccc3n3nncc23)cc1,-,0,0,0,0,-
CN(C)c1ccc(CNC(=O)CN2C(=O)C3CCCCN3c3ccc(C(=O)N4CCCC4)cc32)cc1 (stereo not drawn),-,0,0,0,0,-
O=C1NN(c2ccccc2)C(=O)C1=Cc1ccccc1,0,-,-,-,-,0
Cc1ccc(N2C(=O)C3Sc4[nH]c(=O)sc4C(c4ccccc4)C3C2=O)cc1 (stereo not drawn),0,0,50.1µM,0,0[0.501 µM],0
CCOc1ccc(-c2c(C(=O)N/N=C/c3ccoc3)nnn2-c2nonc2N)cc1,0,0,0,0,0,0
N#C/C(=C\c1cc([N+](=O)[O-])c(N2CCOCC2)cc1N1CCOCC1)c1nc2ccccc2[nH]1,?,0,0,?,0,0
CCOC(=O)C1=C(C)N(c2ccc(OC)cc2)C(=O)/C1=C\c1ccc(O)c(OCC)c1,0,?,50µM,14µM,?,0
Cc1ccc(CNC(=O)CSCc2cccc(F)c2)cc1,0,0,-,50.1µM,0,0
COc1ccc(Nc2ncccc2C(=O)Nc2ccccc2)cc1,0,?,50µM,?,?,0
FC(F)(F)c1cccc(N2CCN(Cc3ccoc3)CC2)c1,0,?,50µM,3.5µM,?,0
COc1ccc(C(=O)NCc2ccon2)cc1OC1CCN(C(C)C)CC1,0,0,0,0,0,0
COc1ccc(Br)cc1C(=O)NC(=S)Nc1ccc(Cl)c(C(=O)O)c1,0,?,0,0,20µM,0
NC(=O)c1ccc(Cc2ncc(C(F)(F)F)cc2Cl)s1,0,0,0,0,0,0
Cc1nnsc1C(=O)NNC(=O)c1cccc2ccccc12,0,0,0,0,0,0
COc1ccccc1CNCC(=O)N1CC(=O)Nc2ccccc21,0,0,50µM,20µM,10µM,-
Cc1c2cccn2cc[n+]1C,0,0,0,45µM,14µM,0
SMILES,Six1-Eya2 blk,HP1b binding inh,BAZ2B inh,JMJD2A Tudor,G9a block,CtBP-E1A blk
Oc1ccc(/C=N/Nc2ccc(Cl)nn2)c(O)c1O,-95,?,10µM,11µM,?,-
Cc1ccc(Nc2ccccc2)cc1,0,0,0,0,0,0
CC(=O)NC(=S)Nc1ccc(NC(=S)NC(=O)/C=C/c2ccco2)cc1,0,0,?,?,40µM,0
COc1ccccc1N1CCN(c2ccc(=O)n(CC(=O)NCc3ccc(F)cc3)n2)CC1,-,0,0,0,0,-
Cc1ccc(S(=O)(=O)c2nc(-c3ccccc3)oc2NCc2cccnc2)cc1,0,0,?,?,50µM,0
COc1cccc(/C=N/NC(=O)CNC(=O)c2ccco2)c1O,-84,0,0,0,-,?
Cc1ccc(Sc2ccc(N3CCC(C(=O)Nc4ccc(Cl)cc4)CC3)nn2)cc1,-,0,0,0,0,-
COC(=O)CCC(=O)OC1(C)C(=O)C2=CN(CCCCO)C(c3ccc(OC)cc3)=CC2=C(Br)C1=O (stereo not drawn),-,-,?,-,35µM,-
N=C(N)CCCOc1ccccc1-c1ccccc1,0,0,0,0,0,0
c1ccc(OCCn2c(-c3ccco3)nc3ccccc32)cc1,0,0,?,0,40µM,0
N#C/C(=C\c1ccc(-c2ccc(Br)cc2)o1)C(=O)Nc1ccccc1O,-,0,0,0,0,-
CCOc1ccc2nc(N(CCCN(C)C)C(=O)c3ccc4c(c3)CCCC4)sc2c1,0,0,?,?,45µM,0
O=C(CN1C(=O)NC2NC(=O)NC21)N/N=C/c1ccccc1F (stereo not drawn),-,-,0,-,0,-
Cc1ccc(-c2nc(S(=O)(=O)c3ccc(C)cc3)c(SCC(N)=O)o2)cc1,0,0,0,0,25µM,0
Cc1cccc(C)c1NC(=O)Cn1c(=O)n(CCCS(=O)(=O)C2CCCCC2)c(=O)c2ccccc21,-,0,0,0,0,-
Cc1nc2ccccn2c1-c1ccnc(=S)[nH]1,0,0,0,0,10µM,0
O=S(=O)(Nc1cccc2ccccc12)c1ccc2ccccc2c1,-,?,-,79µM,-,-
O=C1c2ccccc2C(=O)N1CC#CCN1CCN(C(c2ccccc2)c2ccccc2)CC1,0,0,50µM,?,?,0
CCC(CC)C(=O)N(C)c1c(C)nc2c(OCCOc3ccc(F)cc3)cccn12,0,-,-,-,-,0
O=C(Nc1ccc(F)cc1F)c1noc2c1CCc1ccccc1-2,-,0,0,0,0,-
Cc1[nH]n(S(=O)(=O)c2ccccc2)c(=O)c1N=Nc1cccc(Cl)c1,0,0,0,0,-,0
O=C(CN1CCNCC1)NCCSc1ccc(Cl)cc1,0,0,0,0,?,0
COc1ccc(OC)c(NC(=O)Cn2ncc3c2-c2ccccc2OC3)c1,-,0,0,0,0,-
O=C(COC(=O)c1ccccc1Nc1ccccc1)NCc1ccccc1,0,0,0,0,50.1µM,0
CCN(CCCNC(=O)CN1C(=O)COc2ccccc21)c1cccc(C)c1,0,0,?,?,22µM,0
SMILES,Six1-Eya2 blk,HP1b binding inh,BAZ2B inh,JMJD2A Tudor,G9a block,CtBP-E1A blk
Cc1nnc(NC(=O)COc2ccc3c(C)cc(=O)oc3c2)s1,0,0,?,0,8.9µM,0
CCCCC(=O)Nc1nc(C)c(-c2csc(Nc3ccccc3OC)n2)s1,0,0,?,?,?,0
O=C(Cc1ccccc1)n1nc(-c2ccco2)nc1SCc1ccccc1,0,0,0,89µM,0[12.7 µM],0
CCOc1ccc(-c2nnc(NC(=O)Cc3ccc(OC)cc3)o2)cc1,?,0,0,0,0,0
Cc1ccccc1N(C(=O)c1csnn1)C(C(=O)NC(C)(C)C)c1cccs1 (stereo not drawn),0,?,0,10µM,0,0
O=c1c2ccccc2cnn1-c1ccc2ccccc2c1,0,0,0,0,0[12.7 µM],0

# Compound activity as filed in PubChem.
